DRD3 antagonist: D3 dopamine receptor (human) antagonism | P35462 | 2.5% of 360,000 active | max response, negative = inhibition, % | D3R cells, DiscoveRx beta-arrestin luminescence, antagonist mode; hits give low values; in the data active means max response below about -50%; inconclusive means no clear call, values can overlap the other calls; further: on the % scale 0 is the no-effect control and ±100 the full control effect
Target sequence (P35462 whole entry, looked up): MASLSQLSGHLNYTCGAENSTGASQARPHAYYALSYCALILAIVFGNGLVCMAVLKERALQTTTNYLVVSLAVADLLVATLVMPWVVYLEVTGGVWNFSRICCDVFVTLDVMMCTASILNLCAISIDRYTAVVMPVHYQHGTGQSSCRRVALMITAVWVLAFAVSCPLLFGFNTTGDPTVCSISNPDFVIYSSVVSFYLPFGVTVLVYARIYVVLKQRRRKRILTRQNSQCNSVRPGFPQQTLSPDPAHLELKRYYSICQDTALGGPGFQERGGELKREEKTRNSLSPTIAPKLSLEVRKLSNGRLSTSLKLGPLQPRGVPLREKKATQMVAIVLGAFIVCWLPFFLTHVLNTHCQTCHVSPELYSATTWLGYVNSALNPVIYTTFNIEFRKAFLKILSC
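Cells expressing the human receptor were seeded at 1500 cells/well, incubated overnight at 37 degrees C in 5% CO2, then exposed to library compounds with dopamine controls for 90 minutes at 37 degrees C before luminescent detection.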
Integrin act MD: activates integrin-mediated alleviation for muscular dystrophy; alpha7betagal myoblasts, beta-gal FDG fluorescence, 48 h; Potency, µM (highest dose often 38.3 µM), for the others: at the highest dose activation, usual class: activators; 0.064% of 350,000 active; active means well fitted activation curve with a large enough effect; inconclusive means small, poorly fitted or top-dose-only effect; inactive means no such curve, though single readings can be large or run the other way;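 further: potency means the concentration at half of the fitted maximal effect; 100% = response of the positive control SU9516; nearly all actives have a fitted effect of over 60% in size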
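alpha7betagal+/- myoblasts (passage 13, 250/well) treated 48 h at 37C with compounds at 1:260 dilution of DMSO stock. Lysed, then beta-galactosidase activity read as FDG fluorescence (ex 480/em 540) after 30 min, with pre-read for autofluorescence.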
DRD3 agonist: activates the human D3 dopamine receptor; P35462; D3R DiscoveRx beta-arrestin cells, luminescence, 90 min; max activation, %; 0.58% of 410,000 active; AID 652048; in the data active means max activation above about 30%; further: 0% is about no effect
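Cells at 1500/well, incubated overnight, then treated with pinned compounds (dopamine as control) for 90 min at 37 degrees C. DiscoveRx reagent added for 30 - 60 minutes at room temperature; luminescence read.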
An asterisk follows results filed as active; ? = inconclusive; . = no result given; ! = not confirmed by another sample; [ ] = dose if it differs, or a comment. Only some compounds are listed: those with a hit (about 2.9% of all), similar ones and a draw of the others.

SMILES	DRD3 antagonist	Integrin act MD	DRD3 agonist
Cn1cnc([N+](=O)[O-])c1S(=O)(=O)c1cccc(Cl)c1	-92*	-49%	-12
C=CCc1cccc2ccc(=O)oc12	6	-12%	-11
CC(=O)c1c(C)[nH]c(C(=O)COc2ccc3ccc(=O)oc3c2)c1C	8	11%	3
O=C1NC[C@H](Cc2ccccc2)N(CC2CCN(CCCCc3ccccc3)CC2)C1=O	-50*	-2%	-46
O=C(O)c1ccccc1N=Nc1ccc(O)cc1	-71*	.	-52
O=C1NC[C@H](CCCCN2C[C@H](Cc3ccc(O)cc3)N(CC3CCCCC3)C(=O)C2=O)N(CCC2CCCCC2)C1=O	12	.	3
COCc1cccc(-c2csc(C(C)(O)c3cccc(F)c3)n2)c1 (centres undefined)	-90*	.	-21
O=C1C=C(c2ccc(-c3ccccc3)cc2)C[C@@H](c2ccc3c(c2)OCO3)C1	7	14%	16
Cc1ccc(-c2nc(C(=O)O)cs2)cc1	1	18%	2
CCn1c2c(c(=O)n3ncc(C(=O)N4CCN(c5ccc(Cl)cc5)CC4)c13)CN(Cc1ccc(OC)cc1)CC2	.	.	-5
NS(=O)(=O)c1ccc(NC(=S)NC(=O)c2ccc(-c3ccccc3)cc2)cc1	-14	-31%	38*
CNC(=O)COC(=O)c1[nH]c(C)c(C(C)=O)c1C	-79*	18%	-3
O=C(C1CCC(CNc2nc(=S)[nH]c3ccccc23)CC1)N1CCN(c2ccccn2)CC1 (centres undefined)	24	-22%	13
O=C(COC(=O)c1ccc2ccccc2n1)Nc1cccc(S(=O)(=O)NC2=NCCCCC2)c1	-5	-26%	-3
COc1cc(/C=N/NC(=O)C2COc3ccccc3O2)ccc1O (centres undefined)	-56*	3%	-11
COCCOc1cc(NCc2ccccc2)c2ncn(C(C)C)c2c1	-71*	-32%	-15
CCCn1c(SCC(=O)Nc2ccc(OC)cc2[N+](=O)[O-])n[nH]c1=O	0	14%	3
Cc1noc(C)c1COc1ccccc1C(=O)Nc1ccc(C(N)=O)cc1	21	34%	0
Cc1cccc(/N=C/c2c(O)ccc3oc4c(c23)CCCC4)n1	?	-14%	-7
CCC(=O)c1ccc(OCC(O)CN2CCN(c3ccccn3)CC2)cc1 (centres undefined)	-20	15%	91*
CCCNC(=O)C1(C)CCN(Cc2ccc3ccccc3c2Br)C1 (centres undefined)	-51*	.	-27
Cc1ccc(S(=O)(=O)NCc2ccccc2)cc1C(=O)NCC(=O)Nc1c(C)cccc1C	11	-7%	9
N[C@@H](Cc1ccc(O)cc1)c1nnc([C@H](CO)NC(=O)C2CCNCC2)o1	5	-14%	33*
O=C(C1CC(c2ccc(F)cc2)=NO1)N1CCc2ccccc2C1 (centres undefined)	-20	4%	3
COc1cccc(C(=O)N2CCN(Cc3cc(Br)ccc3OC)CC2)c1	-84*	-28%	-1
SMILES	DRD3 antagonist	Integrin act MD	DRD3 agonist
O=C(CN1CCN(C(=O)c2ccccc2Cl)CC1)Nc1cccc(S(=O)(=O)N2CCCC2)c1	32	0%	-2
COc1cc(/C=C/C(=O)OCC(=O)c2ccc(OC(F)F)cc2)ccc1O	?	-12%	-4
Cc1cc(NC(=O)CCN2CCC(C)CC2)ccc1Br	-106*	-10%	-4
Cc1cc(NS(=O)(=O)c2ccccc2)c([N+](=O)[O-])cc1C	-52*	23%	-4
O=C(Nc1ccccc1F)c1ccc([N+](=O)[O-])s1	-5	13µM*	3
Cc1ccc(/C=N/NC(=O)NC2CCCCC2)o1	9	2%	2
COc1ccc(NC(=O)c2c(NC(=O)CCC(=O)O)sc3c2CCCCC3)cc1	1	6%	4
CC(C)(C)NC(=O)C(c1ccncc1)N(Cc1ccco1)C(=O)c1ccc(-c2ccccc2)[nH]1 (centres undefined)	?	-23%	-3
CN1CCCN(c2cc(-c3ccc4ccccc4c3)nc3ccnn23)CC1	-67*	.	-12
COc1cc(OC)c(NC(=O)Cn2c(=O)cc(C)c3c(C)nn(-c4ccc(C)cc4)c32)cc1Cl	.	.	-18
CCN1CCN(CC(O)COCC2COc3ccccc3O2)CC1 (centres undefined)	-12	3%	-4
O=C(NCCc1cccs1)c1ccc(Cl)cc1	-24	9%	-16
CNC(=O)CO/N=C/c1ccc(N(C)C)cc1	10	-9%	-7
COCCN(C(=O)CSc1nnc(-c2ccccc2F)n1N)c1c(N)n(Cc2ccccc2)c(=O)[nH]c1=O	?	-2%	-1
CC1CCN(C(c2ccccc2)c2nnnn2C(C)(C)C)CC1 (centres undefined)	-5	-21%	-2
COC(=O)c1cc(CNC(=O)C2CC(=O)N(c3ccc4c(c3)OCCO4)C2)ccc1OC (centres undefined)	-6	-29%	2
COc1cccc(/C=C2\SC(=S)N(CCC(=O)N3CCCCC3)C2=O)c1	-11	-31%	7
CCc1nn(CC(=O)N2CCN(c3ccc(OC)cc3)CC2)c(=O)c2cc3occc3n12	8	-6%	34*
CN1CCc2c(sc3c2C(=O)NC(c2cn(Cc4ccccc4)c4ccccc24)N3)C1 (centres undefined)	-75*	0%	-11
Cc1cc(F)ccc1-c1cc(C(=O)NCc2cccc(C(F)(F)F)c2)[nH]n1	16	.	0
O=C(Nc1ccc(Cl)cc1)C(Cl)C(=O)c1ccccc1 (centres undefined)	-52*	-3%	-29
CCN(C(=S)Nc1cccc(C)c1)c1ccccc1	14	-4%	1
O=C(NCCN1CCCC1)c1ccc(Br)cc1	-77*	0%	-33
Cc1cc(C)c(C)c(C(=O)COC(=O)CNC(=O)CN2C(=O)c3ccccc3C2=O)c1C	18	4%	2
O=C(NC1CCCC1)c1ccccc1OCc1ccccc1	12	-7%	8
SMILES	DRD3 antagonist	Integrin act MD	DRD3 agonist
CCC(c1nnnn1C(C)(C)CC)N1CCN(c2ccccc2F)CC1 (centres undefined)	-1	-11%	10
COc1ccccc1N1CCN(S(=O)(=O)c2c(C)sc3ncn(CC(=O)N(C)c4ccc(C(C)C)cc4)c(=O)c23)CC1	.	.	5
Fc1cccc(CCN2CCN=C2Nc2ccccc2)c1	-74*	-20%	-65
Cc1ccc(OCCOCCN2CCCCC2)c([N+](=O)[O-])c1	-17	-51%	-11
CN1c2cc(Cl)ccc2-c2nc(SCC(=O)Nc3ccc(F)cc3F)ncc2S1(=O)=O	.	.	-14
O=C(NC1CCCc2ccccc21)c1ccc(Br)cc1 (centres undefined)	24	12%	3
C=C[C@@]1(C)CC(=O)[C@]2(O)[C@@]3(C)[C@@H](O)CCC(C)(C)[C@@H]3[C@H](O)[C@H](OC(C)=O)[C@@]2(C)O1	102	.	36*!
Cc1cc(C)c(OCCNCc2ccccc2)c(C)c1	-15	-37%	-13
CCc1ccccc1Oc1nc(NCc2ccccc2)nc2ccsc12	-52*	.	-5
CCN(CC)C(=O)N1c2ccccc2C=Cc2ccccc21	-21	2%	3
COc1cc(-c2nnc(-c3ccco3)o2)ccc1OCc1ccccc1	36	22%	30*
O=S(=O)(NCc1ccco1)c1ccccc1Br	12	1%	5
COc1ccc(OC(=O)N2C/C(=C/c3ccccc3)C(=O)/C(=C\c3ccccc3)C2)cc1	-15	-40%	-8
O=C(N/N=C/c1ccc(Cl)c([N+](=O)[O-])c1)C1CC1	-8	-35%	-2
